# Results published in PubChem BioAssay AID588591 (National Center for Advancing Translational Sciences (NCATS), 2011).
# Out of some 390,000 compounds screened, about 4,700 (1.2%) were called active. Another 4% or so got no clear call; they are omitted. Calls follow the shape of the dose curve; as a rule, active = well fitted inhibition curve with a large enough effect; inconclusive = small, poorly fitted or top-dose-only effect, or another doubt; inactive = no such curve, though single readings can be large or run the other way. The list comes from a sample in which actives are over-represented; it also holds similar structures and randomly drawn compounds. A call without a number means that no potency is given here.
# Biological target: DNA polymerase eta (Homo sapiens) (UniProt Q9Y253)
# Sequence (Q9Y253 whole entry, looked up): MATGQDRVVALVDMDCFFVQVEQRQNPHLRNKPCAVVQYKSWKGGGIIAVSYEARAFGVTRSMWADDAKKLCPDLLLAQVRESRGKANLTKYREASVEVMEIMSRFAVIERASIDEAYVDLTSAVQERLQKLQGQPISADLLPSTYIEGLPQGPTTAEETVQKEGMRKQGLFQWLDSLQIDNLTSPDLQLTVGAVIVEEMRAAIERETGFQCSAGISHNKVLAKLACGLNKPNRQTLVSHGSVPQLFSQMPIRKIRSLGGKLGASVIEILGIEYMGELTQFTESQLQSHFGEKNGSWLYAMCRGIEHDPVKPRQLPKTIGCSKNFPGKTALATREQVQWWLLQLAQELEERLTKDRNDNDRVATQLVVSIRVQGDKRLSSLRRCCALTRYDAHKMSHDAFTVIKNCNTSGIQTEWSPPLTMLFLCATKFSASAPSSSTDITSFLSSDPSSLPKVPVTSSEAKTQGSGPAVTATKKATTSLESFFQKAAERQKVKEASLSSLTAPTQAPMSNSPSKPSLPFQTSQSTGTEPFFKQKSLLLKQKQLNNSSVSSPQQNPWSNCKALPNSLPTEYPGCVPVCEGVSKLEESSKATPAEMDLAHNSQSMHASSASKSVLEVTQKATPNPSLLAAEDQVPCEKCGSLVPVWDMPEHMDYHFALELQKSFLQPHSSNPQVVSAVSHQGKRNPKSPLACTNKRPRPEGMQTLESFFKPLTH
# Assay: qHTS for Inhibitors of Polymerase Eta
# Conditions: recombinant Pol eta, fluorescent DNA replication assay; series mostly up to 114 µM
# How it was run: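 Pol eta at 10 nM preincubated with compounds 15 min at room temperature; reaction started with fluorescent substrate (50 nM final) and read kinetically at 0 and 10 min.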
# Potency is read from the fitted curve at half-maximal effect.
row,Compound,Potency
1,Cc1cc(C)cc(Oc2c(C(F)(F)F)oc3cc(OCC(=O)O)ccc3c2=O)c1,35.5 µM (active)
2,COc1cc(C(=O)N2CCN(C(=O)COc3cccc(C)c3)CC2)cc(OC)c1OC,inactive
3,Cc1noc(C)c1NC(=O)Nc1cccc2c1O[C@H](CN(C)C(=O)Nc1ccccc1)[C@@H](C)CN([C@H](C)CO)C2=O,inactive
4,C=C(C)C(=O)Nc1cccc(C2=NOC3(C2)C[C@H](C(N)=O)N(C(=O)C(c2ccccc2)c2ccccc2)C3)c1 (stereo not given in full),3.98 µM (active)
5,Cc1ccc(S(=O)(=O)Nc2nc(N)n(-c3ccccc3)n2)cc1,inactive
6,CCCN(CCC)CCCNC(=O)Cn1cc2c(n1)-c1c(oc(C(=O)N3CCCC3)c1C)CC2,inactive
7,COc1ccc(Cl)cc1-n1c(CCC(=O)O)ccc1-c1ccc(C)cc1,inactive
8,CCOC(=O)c1c(C)[nH]c(C)c1S(=O)(=O)N(C)CC(=O)N1CCN(c2ccccc2)CC1,inactive
9,O=C(Nc1ccc2cn[nH]c2c1)c1ccc(S(=O)(=O)N2CCOCC2)cc1,inactive
10,Cc1cccc(N(C)C(=O)CS(=O)(=O)c2cccc3nsnc23)c1,inactive
11,CCN(C(=O)Cn1cc(S(=O)(=O)N2CCN(c3ccccc3F)CC2)c2ccccc2c1=O)c1ccc(C)c(C)c1,inactive
12,CCC1=Nc2cc(C(=O)NCCCOC(C)C)ccc2Sc2ccc(C)cc21,inactive
13,CCCn1c2ccccc2c2cnn(CC(=O)NCC3CCN(Cc4ccc(C)cc4)CC3)c(=O)c21,inactive
14,CCSc1ncnc2c(C#N)c3n(c12)CCCCC3,inactive
15,CCOC(=O)c1c(C)[nH]c(C)c1S(=O)(=O)N1CCCC(C(=O)NCc2ccccc2Cl)C1 (stereo not given),inactive
16,CC(C(=O)Nc1ccc(O)c(C(=O)O)c1)N1C(=O)/C(=C/c2cccs2)SC1=S (stereo not given),79.4 µM (active)
17,COc1ccccc1-n1c(-c2cc(-c3ccco3)[nH]n2)n[nH]c1=S,50.1 µM (active)
18,CN1CCN(Cc2nc3cc(NC(=O)COc4ccc([N+](=O)[O-])cc4)ccc3n2C)CC1,inactive
19,CCCS(=O)(=O)c1c(Nc2ccccc2C)sc(C(=O)c2ccccc2)c1N,inactive
20,c1ccc(CSc2nnc(-c3ccco3)c(-c3ccco3)n2)cc1,22.4 µM (active)

row,Compound,Potency
1,COC(=O)Nc1ccc(S(=O)(=O)Nc2cc(OC)nc(OC)n2)cc1,inactive
2,CCOC(=O)c1cc2c(=O)n3ccccc3nc2n(CC2CCCO2)c1=NC(=O)c1ccccc1F (stereo not given),inactive
3,CCOc1ccc(-n2nc3ccc(NC(=O)c4ccc(OC)c(Cl)c4)cc3n2)cc1,inactive
4,Cc1cc2ccccc2n1CCNC(=O)c1ccc(F)cc1,inactive
5,C=CC1=C(C(=O)O)N2C(=O)[C@@H](NC(=O)/C(=N\OCC(=O)O)c3csc(N)n3)[C@H]2SC1,7.08 µM (active)
6,CN(C(=O)CSc1nc2ccccc2n1Cc1ccccc1C#N)c1ccccc1,inactive
7,CN1CCOC1c1ccc(C2OCCN2C)cc1 (stereo not given),20 µM (active)
8,COc1ccc(CCNc2ncnc3c2cnn3-c2ccc(C)cc2)cc1,inactive
9,O=C(Nc1cc(C(F)(F)F)ccc1Cl)c1cc2nc(-c3ccc4c(c3)OCO4)cc(C(F)(F)F)n2n1,inactive
10,CCOC(=O)c1ccc(CSc2nnc3cc(C)c4ccccc4n23)cc1,inactive
11,Fc1ccc(C(Nc2ccc(Cl)c(C(F)(F)F)c2)c2nnc(-c3ccccc3)o2)cc1 (stereo not given),inactive
12,COc1ccc(CN2C(=O)C(NC(=O)c3cccc(C)c3)(C(F)(F)F)N=C2c2ccccc2)cc1 (stereo not given),inactive
13,Oc1ccc(-c2nc3ccc(Cl)cn3c2Nc2ccc3c(c2)OCO3)cc1,inactive
14,O=C(CCS(=O)(=O)c1ccc2c(c1)NC(=O)CO2)Nc1cccc(C(F)(F)F)c1,inactive
15,COc1ccc(Cl)cc1NC(=O)CCS(=O)(=O)c1ccc(Br)cc1,20 µM (active)
16,COc1ccc(S(=O)(=O)N2CCN(CC(=O)N3CCOCC3)CC2)cc1OC,inactive
17,CC(NC(=O)c1cc2c(=O)n3ccccc3nc2n(C(C)C)c1=N)c1ccccc1 (stereo not given),inactive
18,CC1CCN(S(=O)(=O)c2ccc3c(ccn3CCC(=O)NCc3ccc(N(C)C)cc3)c2)CC1,inactive
19,CCOc1ccc(C2C(C(=O)Nc3ccc(Cl)cc3)=C(C)Nc3nc(C(F)(F)F)nn32)cc1 (stereo not given),inactive
20,COC(=O)c1cccc(NC(=O)CSc2nc(C)cc(=O)[nH]2)c1,20 µM (active)

row,Compound,Potency
1,COCCCNC(=O)c1c(NC(=O)c2cc(=O)c3cc(C)c(C)cc3o2)sc2c1CCCC2,inactive
2,Cc1ccc(S(=O)(=O)N2CCOCC2)cc1NC(=O)c1ccncc1,inactive
3,N#Cc1c(N2CCCCC2)nc(N)c2c(N)nc(SCC(=O)O)cc12,22.4 µM (active)
4,O=C(c1cnn(-c2ccc(F)cc2)c1-n1cccc1)N1CCN(c2ccc(F)cc2)CC1,inactive
5,COc1cccc(C(c2c(O)cc(C)n(Cc3ccco3)c2=O)N2CCN(c3ccccc3)CC2)c1 (stereo not given),inactive
6,COc1ccc(C(=O)Nc2cccc(/C=C(/CCC(=O)O)c3nc4ccccc4s3)c2)cc1,39.8 µM (active)
7,Cc1cc(O)c(C(c2ccccc2)N2CCN(c3ccccc3F)CC2)c(=O)n1Cc1ccco1 (stereo not given),inactive
8,COc1ccc(C2Sc3ccccc3NC3=C2C(=O)c2ccccc23)c(OC)c1OC (stereo not given),inactive
9,Cc1ccc2nc(-c3ccc(O)cc3)c(Nc3ccc4c(c3)OCO4)n2c1,inactive
10,Cc1nn(-c2nc(-c3ccccc3)cc(C(F)(F)F)n2)c(C)c1Cl,inactive
11,NC(CSC(c1ccccc1)(c1ccccc1)c1ccc(-c2ccccc2)cc1)C(=O)O (stereo not given),25.1 µM (active)
12,Cc1cc(C(C)(C)C)cc(S(=O)(=O)Nc2ccc(C(=O)O)cc2)c1C,inactive
13,O=C(c1ccc(Cl)cc1)n1nc(-c2cccnc2)nc1NCc1ccc(F)cc1,inactive
14,COc1cc(NC(=O)c2cc(C3CC3)nc3c2c(C)nn3-c2ccccc2)cc(OC)c1,inactive
15,O=C(CSc1ccc(/C=N/NC(=O)c2cccc(F)c2)o1)Nc1ccccc1,inactive
16,CCc1ccccc1NC(=O)c1sc2nc3c(cc2c1N)CN(Cc1ccccc1)CC3,inactive
17,CCc1nnc2c3ccccc3nc(N3CCN(c4ccc(C)cc4C)CC3)n12,inactive
18,O=C1Nc2ccc([N+](=O)[O-])cc2C1=Nc1cccc(CO)c1,20 µM (active)
19,COc1ccc(CCOC2OC(CO)C(OC(=O)/C=C/c3ccc(O)c(OC)c3)C(O[C@H]3O[C@@H](C)[C@H](O)[C@@H](O)[C@H]3O)C2O)cc1O (stereo not given in full),inactive
20,Cc1cc(C)c2c(c1)c(C)cc1nnc(SCC(=O)NCc3ccco3)n12,inactive
